{"source": "PubChem BioAssay (NCATS)", "note": "Inconclusive results are not listed. Activity calls are given as the source filed them. Calls come from the whole dose curve; as a rule, active = well fitted cell-killing curve with a large enough effect; inconclusive = small, poorly fitted or top-dose-only effect, or effect the other way; inactive = no such curve, though single readings can be large or run the other way. Potency is the fitted concentration of half-maximal effect."}
{"test": "Quantitative High-Throughput drug screen in 47 multiple myeloma cell lines against the NCATS MIPE library collection: PCM6_Riken cell viability assay (AID 1919870); note: nearly all actives have a fitted effect of over 30% in size", "conditions": "CellTiter-Glo ATP, 48 h; series mostly up to 45.8 µM", "text": "PI: Beverly A. Mock Ph.D.\nLaboratory of Cancer Biology and Genetics,\nCenter for Cancer Research, National Cancer Institute,\nNational Institute of Health, Bethesda, Maryland\nDrug resistance and disease progression are common in multiple myeloma (MM) patients, underscoring the need for new therapeutic combinations. […] We hypothesized that effective combinations would reduce MYC expression and enhance p16 activity. […] These preclinical data identify potentially useful drug combinations for evaluation in drug-resistant MM and reveal potential mechanisms of combined drug sensitivity.\nDescribed herein is the primary MIPE qHTS used to cherrypick compounds. Validated compounds were then further tested for potential synergistic activiy.\n[1] Peat TJ, Gaikwad SM, Dubois W, Gyabaah-Kessie N, Zhang S, Gorjifard S, Phyo Z, Andres M, Hughitt VK, Simpson RM, Miller MA, Girvin AT, Taylor A, Williams D, D'Antonio N, Zhang Y, Rajagopalan A, Flietner E, Wilson K, Zhang X, Shinn P, Klumpp-Thomas C, McKnight C, Itkin Z, Chen L, Kazandijian D, Zhang J, Michalowski AM, Simmons JK, Keats J, Thomas CJ, Mock BA. Drug combinations identified by high-throughput screening promote cell cycle transition and upregulate Smad pathways in myeloma. Cancer Lett. 2023 Aug 1;568:216284. doi: 10.1016/j.canlet.2023.216284. Epub 2023 Jun 24. PMID: 37356470; PMCID: PMC10408729.\nSEQUENCE No. (e.g., 1, 2, 3, etc.); […] (e.g., Cells, Incubation, Reagent, etc.); VALUE and DESCRIPTION.\n1; Cells; 5 uL; white, solid bottom 1536-well Greiner assay plate.\n2; Compounds; 23 nL; Kalypsis pin tool (Wako USA) equipped with a 1536-well pin head to transfer to the assay plates.\n3; Incubation; 48 hours; 37C incubation.\n4; Reagent;5uL; CellTiter Glo (Promega).\n5; Detector; 425V; Luminescence; Viewlux PerkinElmer.\nNOTES (numbers refer to Sequence numbers above)\n1. The cell-based screening methods employed in this study were like those previously published. Briefly, the corresponding myeloma cell lines were screened in 1,536-well plates with 500 cells, 5-uL per well for inhibition of cell viability (assessed by measuring ATP levels with CellTiterGlo).\n2. NCATS MIPE 4.0 library of approved and investigational drugs were added using the Kalypsis pin tool. Wells treated with DMSO only for 100% viability and media only for 0% viability were used as controls.\n3. The assay plates were covered and incubated for 48 hours in a 37C, 5% CO2 incubator with controlled humidity.\n4. After 48 hours, CellTilter-GloTM luminescent substrate mix (Promega) reagent was added to the assay plate and plates we incubated for 5 min at room temperature.\n5. Signal was measured as median relative luminescence units on a ViewLux (PerkinElmer) multiplate reader.\n[1] Heske CM, Davis MI, Baumgart JT, Wilson K, Gormally MV, Chen L, Zhang X, Ceribelli M, Duveau DY, Guha R, Ferrer M, Arnaldez FI, Ji J, Tran HL, Zhang Y, Mendoza A, Helman LJ, Thomas CJ. Matrix Screen Identifies Synergistic Combination of PARP Inhibitors and Nicotinamide Phosphoribosyltransferase (NAMPT) Inhibitors in Ewing Sarcoma. Clin Cancer Res. 2017 Dec 1;23(23):7301-7311. doi: 10.1158/1078-0432.CCR-17-1121. Epub 2017 Sep 12. PMID: 28899971; PMCID: PMC6636827."}
{"smiles": "O=c1[nH]c2ccccc2n1CCCN1CCC(n2c(=O)[nH]c3cc(Cl)ccc32)CC1", "Potency": "2.96 µM (active)"}
{"smiles": "COC[C@H]1OC(=O)c2coc3c2[C@@]1(C)C1=C(C3=O)C2CCC(=O)[C@@]2(C)C[C@H]1OC(C)=O", "note": "(stereo partly specified)", "Potency": "3.32 µM (active)"}
{"smiles": "CNC(=O)c1ccc(N2C(=S)N(c3ccc(C#N)c(C(F)(F)F)c3)C(=O)C23CCC3)cc1F", "Potency": "7.43 µM (active)"}
{"smiles": "CCCC(C)(COC(N)=O)COC(=O)NC(C)C", "note": "(stereo unspecified)", "Potency": "inactive"}
{"smiles": "COc1ccc2c(c1OC)CN1CCc3cc4c(cc3C1C2)OCO4", "note": "(stereo unspecified)", "Potency": "16.6 µM (active)"}
{"smiles": "Cc1sc2c(c1C)C(c1ccc(Cl)cc1)=N[C@@H](CC(=O)OC(C)(C)C)c1nnc(C)n1-2", "Potency": "2.96 µM (active)"}
{"smiles": "O=C1CC[C@@]2(O)[C@H]3Cc4ccc(O)c5c4[C@@]2(CCN3CC2CC2)[C@H]1O5", "Potency": "inactive"}
{"smiles": "C[C@@H]1[C@@H](CC(C[C@H]2O[C@@H]3O[C@]4(C)CC[C@@H]5[C@H](C)CC[C@@H]([C@H]2C)[C@@]35OO4)C[S+](=O)([O-])c2ccc(COC(=O)N(C)C)cc2)O[C@@H]2O[C@]3(C)CC[C@H]4[C@H](C)CC[C@@H]1[C@@]24OO3", "note": "(stereo partly specified)", "Potency": "0.418 µM (active)"}
{"smiles": "NCC1(CC(=O)O)CCCCC1", "Potency": "16.6 µM (active)"}
{"smiles": "CC(O)(CS(=O)(=O)c1ccc(F)cc1)C(=O)Nc1ccc(C#N)c(C(F)(F)F)c1", "note": "(stereo unspecified)", "Potency": "0.59 µM (active)"}
{"smiles": "CNC(=O)N1N=C(c2ccc(N)cc2)c2cc3c(cc2CC1C)OCO3", "note": "(stereo unspecified)", "Potency": "13.2 µM (active)"}
{"smiles": "C[C@@H]1O[C@@H](O[C@H]2C[C@@H](O)[C@]3(CO)[C@H]4[C@H](O)C[C@]5(C)[C@@H](C6=CC(=O)OC6)CC[C@]5(O)[C@@H]4CC[C@]3(O)C2)[C@H](O)[C@H](O)[C@H]1O", "Potency": "0.0187 µM (active)"}
{"smiles": "O=C(O)C(=O)c1cn(Cc2ccccc2)c2ccc(-c3ccc(OC(F)(F)F)cc3)cc12", "Potency": "16.6 µM (active)"}
{"smiles": "Cn1cc(C2=C(c3cn(C4CCN(Cc5ccccn5)CC4)c4ccccc34)C(=O)NC2=O)c2ccccc21", "Potency": "9.35 µM (active)"}
{"smiles": "COC1(CS(=O)c2ccccc2)CCN(CCc2c[nH]c3ccc(F)cc23)CC1", "note": "(stereo unspecified)", "Potency": "inactive"}
{"smiles": "O=P1(NCCCl)OCCCN1CCCl", "note": "(stereo unspecified)", "Potency": "inactive"}
{"smiles": "Cc1cccc(C)c1NC(=O)CN1CCCC1=O", "Potency": "inactive"}
{"smiles": "Cc1cc(SCc2sc(-c3ccc(C(F)(F)F)c(F)c3)nc2C)ccc1OCC(=O)O", "Potency": "20.9 µM (active)"}
{"smiles": "CN(C)[C@@H]1C(=O)C(C(N)=O)=C(O)[C@@]2(O)C(=O)C3=C(O)c4c(O)cccc4[C@@](C)(O)[C@H]3C[C@@H]12", "Potency": "inactive"}
{"smiles": "N[C@@H](Cc1ccc(N(CCCl)CCCl)cc1)C(=O)O", "Potency": "3.72 µM (active)"}
{"smiles": "CN1CCN(C(=O)O[C@H]2c3nccnc3C(=O)N2c2ccc(Cl)cn2)CC1", "Potency": "inactive"}
{"smiles": "COc1ccc(C(=O)c2c(C)n(CCN3CCOCC3)c3ccccc23)cc1", "Potency": "inactive"}
{"smiles": "Fc1ccc(C(OCCN2CCN(CCCc3ccccc3)CC2)c2ccc(F)cc2)cc1", "Potency": "10.5 µM (active)"}
{"smiles": "CC1=C2C[C@@H]3[C@@H](CC=C4C[C@@H](O)CC[C@@]43C)[C@@H]2CC[C@]12O[C@H]1C[C@H](C)CN[C@H]1[C@H]2C", "Potency": "inactive"}
{"smiles": "CN(C)CCc1ccc(O)cc1", "Potency": "inactive"}
{"smiles": "COC[C@@H](NC(C)=O)C(=O)NCc1ccccc1", "Potency": "inactive"}
